Assay results from PubChem BioAssay.
For some of these results: Measured potencies and affinities stand elsewhere. Calls of active or inactive are those of the source. Unless noted, how the calls were made is not given here.

Assays:
[1] = antimalarial activity against Dd2 strain (AID 2302;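 active means growth inhibition above 50% at the single 2 µM test dose, taken to imply half-maximal potency below 2 µM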;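 further: 0% = DMSO untreated growth and 100% = chloroquine plus artemisinin killed control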); settings: P. falciparum Dd2 in RBCs, LDH growth readout, 72 h; at 2 µM; active compounds read high
[2] = HepG2 cytotoxicity, primary screen, cytotoxicity control for P. falciparum antimalarial project, cell-based, ATP luminescence (AID 2303;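 active means inhibition above 50%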;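 further: 0% = DMSO wells and 100% = digitonin-killed cells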); settings: HepG2 viability, 24-48 h, at 10 µM, active compounds read high
[3] = target: L-lactate dehydrogenase (Plasmodium falciparum (isolate CDC / Honduras)) (UniProt Q27743); experiment: PfLDH activity inhibition – cell lysate, 3D7 strain, counter-screen for P. falciparum growth inhibition project (AID 2304);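 further: 0% = vehicle and 100% = reference inhibitor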; settings: P. falciparum 3D7 crude extract, LDH APAD/NBT absorbance; at 2 µM; active compounds read high
[4] = inhibition of 3D7 malaria parasite growth – strain 3D7 (AID 2306);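 further: 0% = DMSO wells and 100% = chloroquine plus artemisinin control wells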; settings: P. falciparum 3D7 erythrocytic growth, LDH absorbance, 72 h; at 2 µM; active compounds read high
[5] = target: Calcium-dependent protein kinase 1 (Plasmodium falciparum (isolate 3D7)) (UniProt P62344); experiment: PfCDPK1 kinase inhibitors, biochemical, TCAMS library (AID 1159585; cut-off not given, nearly all actives have IC50 up to about 0.98 µM;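 further: inhibitors leave more ATP so luminescence rises with inhibition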); settings: recombinant PfCDPK1, Kinase-Glo ATP depletion luminescence
[6] = target: Plasmodium falciparum protein kinase 6 (PK6, PF3D7_1337100) (UniProt Q8IDW1); experiment: PfPK6 kinase inhibitors, biochemical, TCAMS library (AID 1159586); settings: recombinant PfPK6, Kinase-Glo ATP depletion luminescence
[7] = target: Protein kinase 7 (PK7), Plasmodium falciparum 3D7 (PF3D7_0213400) (UniProt Q7YTF7); experiment: inhibition of Plasmodium PK7 catalytic activity – biochemical, TCAMS antimalarial set, Kinase-Glo luminescence (AID 1159587); settings: recombinant PfPK7, Kinase-Glo ATP depletion luminescence
[8] = target: Calcium-dependent protein kinase 4 (Plasmodium falciparum (isolate 3D7)) (UniProt Q8IBS5); experiment: PfCDPK4 kinase inhibitors, biochemical, TCAMS library (AID 1159588; cut-off not given, nearly all actives have IC50 up to about 0.91 µM); settings: recombinant PfCDPK4, Kinase-Glo ATP depletion luminescence
Sequence of Calcium-dependent protein kinase 4 (Plasmodium falciparum (isolate 3D7)) (Q8IBS5 whole entry, looked up): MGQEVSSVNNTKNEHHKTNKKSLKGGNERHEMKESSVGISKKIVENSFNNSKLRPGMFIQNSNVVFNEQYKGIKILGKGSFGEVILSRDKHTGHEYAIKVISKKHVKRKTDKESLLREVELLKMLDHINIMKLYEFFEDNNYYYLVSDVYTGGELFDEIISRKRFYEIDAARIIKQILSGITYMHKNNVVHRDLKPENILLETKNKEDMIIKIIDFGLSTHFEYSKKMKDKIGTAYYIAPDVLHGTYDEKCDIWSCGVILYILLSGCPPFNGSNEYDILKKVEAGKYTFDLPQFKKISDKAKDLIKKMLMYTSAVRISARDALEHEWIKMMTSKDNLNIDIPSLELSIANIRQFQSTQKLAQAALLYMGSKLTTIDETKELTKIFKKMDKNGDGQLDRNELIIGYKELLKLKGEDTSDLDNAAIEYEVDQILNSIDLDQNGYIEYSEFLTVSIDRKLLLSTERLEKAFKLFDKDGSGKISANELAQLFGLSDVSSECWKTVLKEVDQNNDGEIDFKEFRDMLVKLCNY

Sequence of Plasmodium falciparum protein kinase 6 (PK6, PF3D7_1337100) (Q8IDW1 1-305): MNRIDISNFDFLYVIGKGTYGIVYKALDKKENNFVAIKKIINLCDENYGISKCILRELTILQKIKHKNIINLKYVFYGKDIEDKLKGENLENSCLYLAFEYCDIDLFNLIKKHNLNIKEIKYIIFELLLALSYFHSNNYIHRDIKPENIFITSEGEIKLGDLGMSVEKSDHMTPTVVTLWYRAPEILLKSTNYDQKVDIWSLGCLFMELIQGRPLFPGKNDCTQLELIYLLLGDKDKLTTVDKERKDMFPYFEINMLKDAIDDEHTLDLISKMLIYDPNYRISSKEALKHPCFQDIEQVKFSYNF
Sequence of Protein kinase 7 (PK7), Plasmodium falciparum 3D7 (PF3D7_0213400) (Q7YTF7 1-343): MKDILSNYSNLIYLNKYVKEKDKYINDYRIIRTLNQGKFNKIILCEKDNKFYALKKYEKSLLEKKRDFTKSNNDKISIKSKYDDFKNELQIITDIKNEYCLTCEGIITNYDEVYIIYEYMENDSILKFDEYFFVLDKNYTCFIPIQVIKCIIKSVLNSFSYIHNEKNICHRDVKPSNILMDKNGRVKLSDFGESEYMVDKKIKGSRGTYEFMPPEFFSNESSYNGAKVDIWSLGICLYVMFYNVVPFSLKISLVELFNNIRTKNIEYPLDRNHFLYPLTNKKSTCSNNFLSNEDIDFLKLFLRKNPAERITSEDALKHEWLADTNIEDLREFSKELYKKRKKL
Sequence of Calcium-dependent protein kinase 1 (Plasmodium falciparum (isolate 3D7)) (P62344 whole entry, looked up): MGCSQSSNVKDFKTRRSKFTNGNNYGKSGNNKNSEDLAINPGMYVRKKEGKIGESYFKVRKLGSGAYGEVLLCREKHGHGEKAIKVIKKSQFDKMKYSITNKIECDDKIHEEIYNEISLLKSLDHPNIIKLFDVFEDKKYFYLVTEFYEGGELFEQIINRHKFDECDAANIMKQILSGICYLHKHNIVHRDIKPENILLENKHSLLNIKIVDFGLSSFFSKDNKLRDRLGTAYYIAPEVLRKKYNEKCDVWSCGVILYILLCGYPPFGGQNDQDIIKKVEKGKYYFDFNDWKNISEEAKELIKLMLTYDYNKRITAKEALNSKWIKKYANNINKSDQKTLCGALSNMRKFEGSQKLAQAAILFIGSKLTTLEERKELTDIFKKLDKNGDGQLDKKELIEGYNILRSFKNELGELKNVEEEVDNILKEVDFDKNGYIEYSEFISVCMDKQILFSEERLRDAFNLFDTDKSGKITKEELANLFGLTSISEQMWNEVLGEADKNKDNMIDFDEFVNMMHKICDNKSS
Sequence of L-lactate dehydrogenase (Plasmodium falciparum (isolate CDC / Honduras)) (Q27743 whole entry, looked up): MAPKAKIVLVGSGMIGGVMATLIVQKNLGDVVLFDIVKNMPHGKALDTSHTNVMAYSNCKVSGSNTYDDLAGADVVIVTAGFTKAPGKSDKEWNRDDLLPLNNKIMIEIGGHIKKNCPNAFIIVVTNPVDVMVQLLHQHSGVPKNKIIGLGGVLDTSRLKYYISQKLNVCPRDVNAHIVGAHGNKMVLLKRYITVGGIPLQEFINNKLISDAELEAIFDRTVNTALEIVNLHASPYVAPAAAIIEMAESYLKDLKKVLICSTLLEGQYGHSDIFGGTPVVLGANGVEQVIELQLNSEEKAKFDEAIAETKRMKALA

C[C@H](Cc1ccc(S(=O)(=O)c2ccc(C[C@@H](C)NC[C@H](O)c3cccc(Cl)c3)cc2)cc1)NC[C@H](O)c1cccc(Cl)c1
inactive: inhibition [3] -9% | outcome [5] | outcome [6] | outcome [7] | outcome [8]
active: growth inhibition [1] 98% | inhibition [2] 100% | growth inhibition [4] 99%

Fc1ccc(C=NNc2ccnc3ccccc23)cc1
active: growth inhibition [1] 101% | growth inhibition [4] 101%
inactive: inhibition [2] 21% | inhibition [3] 4% | outcome [5] | outcome [6] | outcome [7] | outcome [8]

O=C(NCC1CCN(Cc2ccc3c(c2)OCCO3)C1)c1cc(-c2cccc(C(F)(F)F)c2)cs1 (stereo not drawn)
active: growth inhibition [4] 101%
inactive: growth inhibition [1] 1% | inhibition [2] 31% | inhibition [3] 4% | outcome [5] | outcome [6] | outcome [7] | outcome [8]

NCC1CCCN1Cc1cccc(-c2ccc(-c3nc4ccccc4[nH]3)s2)c1 (stereo not drawn)
active: growth inhibition [1] 66% | growth inhibition [4] 99%
inactive: inhibition [2] 16% | inhibition [3] 3% | outcome [5] | outcome [6] | outcome [7] | outcome [8]

COc1cc2c(cc1O)[C@@H]1[C@H](O)[C@@H](O)C=C3CCN(C2)[C@H]31
inactive: growth inhibition [1] 31% | inhibition [2] 18% | inhibition [3] 3% | outcome [5] | outcome [6] | outcome [7] | outcome [8]
active: growth inhibition [4] 90%

Cc1ccc2c(c1)C1(CC(=O)N(CCc3scnc3C)C1=O)C(=O)N2Cc1ccccc1 (stereo not drawn)
inactive: inhibition [2] -5% | inhibition [3] 2% | outcome [5] | outcome [6] | outcome [7] | outcome [8]
active: growth inhibition [1] 73% | growth inhibition [4] 83%

Cc1cc(N[C@@H](CC(C)C)C(=O)Nc2ccccc2)nc(NCc2ccccc2C)n1
inactive: inhibition [2] 21% | inhibition [3] 4% | outcome [5] | outcome [6] | outcome [7] | outcome [8]
active: growth inhibition [1] 81% | growth inhibition [4] 101%

Cc1cnc(C(=O)Nc2cccc(-c3ccc(-c4nc5ccc(F)cc5[nH]4)cc3)c2)cn1
inactive: growth inhibition [1] 13% | inhibition [2] 19% | inhibition [3] -2% | outcome [5] | outcome [6] | outcome [7] | outcome [8]
active: growth inhibition [4] 102%

CCC(C)(CC)C(=O)n1ncc2c3c(N)nc(N)nc3ccc21
inactive: growth inhibition [1] 6% | inhibition [3] -4% | outcome [5] | outcome [6] | outcome [7] | outcome [8]
active: inhibition [2] 73% | growth inhibition [4] 94%

O=C(NCc1ccc(C(=O)NCc2cccc3ccccc23)cc1)c1ccc(O)c(-c2ccc(Cl)c(Cl)c2)c1
inactive: growth inhibition [1] 31% | inhibition [2] -10% | inhibition [3] -2% | outcome [5] | outcome [6] | outcome [7] | outcome [8]
active: growth inhibition [4] 100%

O=C(NCc1ccccc1)NC1CCN(c2ccnc3cc(Cl)ccc23)C1 (stereo not drawn)
inactive: inhibition [2] 13% | inhibition [3] -2% | outcome [5] | outcome [6] | outcome [7] | outcome [8]
active: growth inhibition [1] 99% | growth inhibition [4] 94%

Cc1ccc(F)cc1S(=O)(=O)Nc1cccc(CCN2CCC(N3CCCCC3)CC2)c1
active: growth inhibition [4] 96%
inactive: growth inhibition [1] 9% | inhibition [2] 15% | inhibition [3] 5% | outcome [5] | outcome [6] | outcome [7] | outcome [8]

FC(F)(F)c1cnc(Sc2nnc(-c3ccco3)o2)c(Cl)c1
inactive: inhibition [2] -1% | inhibition [3] -4% | outcome [5] | outcome [6] | outcome [7] | outcome [8]
active: growth inhibition [1] 97% | growth inhibition [4] 98%

Cc1cc2c3c(N)nc(N)nc3ccc2n1C(C)C
inactive: growth inhibition [1] 0% | inhibition [3] 2% | outcome [5] | outcome [6] | outcome [7] | outcome [8]
active: inhibition [2] 70% | growth inhibition [4] 93%

COc1ccc(O)c(C(=O)NCCc2ccc(OC)c(-c3ccc(C(C)(C)C)cc3)c2)c1
active: growth inhibition [1] 91% | growth inhibition [4] 88%
inactive: inhibition [2] 11% | inhibition [3] 5% | outcome [5] | outcome [6] | outcome [7] | outcome [8]

CN(CCN)Cc1ccc(-c2ccc(-c3nc4ccc(F)cc4[nH]3)s2)cc1
active: growth inhibition [1] 81% | growth inhibition [4] 96%
inactive: inhibition [2] 31% | inhibition [3] -1% | outcome [5] | outcome [6] | outcome [7] | outcome [8]

O=C(Cc1ccc(NC(=O)c2ccc(O)c(-c3cccc([N+](=O)[O-])c3)c2)cc1)NCCN1CCCCC1
inactive: growth inhibition [1] 3% | inhibition [2] 4% | inhibition [3] 4% | outcome [5] | outcome [6] | outcome [7] | outcome [8]
active: growth inhibition [4] 89%

COc1ccc(CCN(C)CCCN2CCC(NC(=O)c3cccc4c(=O)c5ccccc5[nH]c34)CC2)cc1OC
inactive: inhibition [2] 19% | inhibition [3] 2% | outcome [5] | outcome [6] | outcome [7] | outcome [8]
active: growth inhibition [1] 72% | growth inhibition [4] 99%

O=C(NCCCc1ccccc1)c1ccc(O)c(-c2cc(Cl)cc(Cl)c2)c1
inactive: inhibition [2] -1% | inhibition [3] -3% | outcome [5] | outcome [6] | outcome [7] | outcome [8]
active: growth inhibition [1] 98% | growth inhibition [4] 99%

COc1ccc(-n2c(=O)c3c(n4c(SC(C)C)nnc24)-c2ccccc2CC32CCCCC2)cc1
active: growth inhibition [4] 99%
inactive: growth inhibition [1] 15% | inhibition [2] -3% | inhibition [3] -1% | outcome [5] | outcome [6] | outcome [7] | outcome [8]

Cc1ccc(NC(C)C(=O)Nc2ccccc2)cc1S(=O)(=O)N1CCCCCC1 (stereo not drawn)
active: growth inhibition [1] 97% | growth inhibition [4] 99%
inactive: inhibition [2] 12% | inhibition [3] -4% | outcome [5] | outcome [6] | outcome [7] | outcome [8]

O=C(Nc1ccc(OC2CCN(Cc3ccco3)C2)c(Cl)c1)c1ccc2ncccc2c1 (stereo not drawn)
active: growth inhibition [4] 92%
inactive: growth inhibition [1] 42% | inhibition [2] 1% | inhibition [3] -6% | outcome [5] | outcome [6] | outcome [7] | outcome [8]

CN1CCN(c2ccnc3ccc(NC(=O)Nc4ccc5ccccc5c4)cc23)CC1
active: growth inhibition [1] 99% | growth inhibition [4] 101%
inactive: inhibition [2] 2% | inhibition [3] -1% | outcome [5] | outcome [6] | outcome [7] | outcome [8]

N#Cc1ccc(CN2CCC(Oc3ccc(NC(=O)c4cccs4)cc3Cl)C2)cc1 (stereo not drawn)
active: growth inhibition [1] 95% | growth inhibition [4] 96%
inactive: inhibition [2] 31% | inhibition [3] -2% | outcome [5] | outcome [6] | outcome [7] | outcome [8]

COc1ccc(-c2ccccc2OCCCNc2nc(NCCc3ccc(O)cc3)nc(N3CCNCC3)n2)cc1
active: growth inhibition [4] 99%
inactive: growth inhibition [1] 3% | inhibition [2] 36% | inhibition [3] -1% | outcome [5] | outcome [6] | outcome [7] | outcome [8]

COc1ccc(CNCc2ccsc2)cc1-c1ccc(S(=O)(=O)NCCN2CCCC2)c(C)c1
inactive: growth inhibition [1] 43% | inhibition [2] 49% | inhibition [3] -1% | outcome [5] | outcome [6] | outcome [7] | outcome [8]
active: growth inhibition [4] 85%

Cc1c(CCC#N)c(NCc2ccccc2)n2c(nc3ccccc32)c1C#N
active: growth inhibition [1] 99% | growth inhibition [4] 100%
inactive: inhibition [2] 16% | inhibition [3] 2% | outcome [5] | outcome [6] | outcome [7] | outcome [8]

COc1ccc2nccc([C@@H](O)CN3CCC(NC(=O)CCC(=O)c4cc(C(C)(C)C)ccc4OC)CC3)c2c1
inactive: inhibition [2] 26% | inhibition [3] -9% | outcome [5] | outcome [6] | outcome [7] | outcome [8]
active: growth inhibition [1] 51% | growth inhibition [4] 94%

Cc1ccc2[nH]ncc2c1N(CC1CCCCC1)c1ccnc(Nc2ccc(OCC(O)CN3CC=CCC3)cc2)n1 (stereo not drawn)
active: growth inhibition [1] 79% | growth inhibition [4] 100%
inactive: inhibition [2] 29% | inhibition [3] -4% | outcome [5] | outcome [6] | outcome [7] | outcome [8]

Cc1ccc(-c2cc(C(=O)Nc3ccc(S(=O)(=O)N4CC(C)OC(C)C4)cc3)[nH]n2)c(O)c1 (stereo not drawn)
active: growth inhibition [1] 98% | growth inhibition [4] 91%
inactive: inhibition [2] 16% | inhibition [3] -1% | outcome [5] | outcome [6] | outcome [7] | outcome [8]

CN(C)CCCNc1ncnc2c1[nH]c1ccc(Br)cc12
inactive: growth inhibition [1] 19% | inhibition [2] 3% | inhibition [3] 3% | outcome [5] | outcome [6] | outcome [7] | outcome [8]
active: growth inhibition [4] 100%

COc1ccc(-c2cc(-c3nc4ccc(C(=O)N5CCOCC5)cc4[nH]3)c(=O)n(C)c2)cc1OC
inactive: inhibition [2] 6% | inhibition [3] 4% | outcome [5] | outcome [6] | outcome [7] | outcome [8]
active: growth inhibition [1] 95% | growth inhibition [4] 93%

CCC(=O)Oc1ccc(NC(=O)c2cccc(OC)c2)cc1
active: growth inhibition [4] 98%
inactive: growth inhibition [1] 3% | inhibition [2] 17% | inhibition [3] 6% | outcome [5] | outcome [6] | outcome [7] | outcome [8]

CCCNC(=O)Nc1cc2cc(-c3ccc(CN4CCCC4)cc3)ccc2n2c(C)nnc12
inactive: growth inhibition [1] 11% | inhibition [3] 0% | outcome [5] | outcome [6] | outcome [7] | outcome [8]
active: inhibition [2] 67% | growth inhibition [4] 93%

Cc1cc(OCCCn2ccnc2)ccc1-c1csc(NC(N)=NCc2ccccc2)n1
inactive: growth inhibition [1] 42% | inhibition [2] 26% | inhibition [3] 2% | outcome [5] | outcome [6] | outcome [7] | outcome [8]
active: growth inhibition [4] 92%

O=C(Nc1ccccc1-c1ccccc1)C1CCCN1C(=O)Nc1ccc(Cl)cc1 (stereo not drawn)
active: growth inhibition [1] 90% | growth inhibition [4] 96%
inactive: inhibition [2] -6% | inhibition [3] -4% | outcome [5] | outcome [6] | outcome [7] | outcome [8]

COc1ccc2nccc([C@@H](O)CN3CCC(NC(=O)/C=C/c4ccc5[nH]c(=O)ccc5c4)CC3)c2c1
inactive: inhibition [2] 2% | inhibition [3] 5% | outcome [5] | outcome [6] | outcome [7] | outcome [8]
active: growth inhibition [1] 83% | growth inhibition [4] 96%

Nc1cc(-c2cccc(Cl)c2)nn1-c1ccnc2cc(Cl)ccc12
active: growth inhibition [4] 99%
inactive: growth inhibition [1] 33% | inhibition [2] -3% | inhibition [3] -2% | outcome [5] | outcome [6] | outcome [7] | outcome [8]

CCCC(C)Nc1nc(C)cc(N[C@@H](CC(C)C)C(=O)Nc2ccc(OC)cc2)n1 (stereo partly drawn)
active: growth inhibition [1] 68% | growth inhibition [4] 98%
inactive: inhibition [2] 18% | inhibition [3] -1% | outcome [5] | outcome [6] | outcome [7] | outcome [8]

O=[N+]([O-])c1nc(Br)n(Cc2ccc(Cl)cc2)n1
inactive: inhibition [2] -3% | inhibition [3] -1% | outcome [5] | outcome [6] | outcome [7] | outcome [8]
active: growth inhibition [1] 95% | growth inhibition [4] 96%

O=C(Oc1ccc(C2CNCCc3c2cc(OC(=O)c2ccc(O)cc2)c(OC(=O)c2ccc(O)cc2)c3Cl)cc1)c1ccc(O)cc1 (stereo not drawn)
active: growth inhibition [1] 60% | growth inhibition [4] 90%
inactive: inhibition [2] -2% | inhibition [3] 0% | outcome [5] | outcome [6] | outcome [7] | outcome [8]
